Assay [1] addresses Peroxisome proliferator-activated receptor gamma (Homo sapiens) (UniProt P37231). The experiment in a line: ATG_hPPARg_XSP1: Attagene TRANS-FACTORIAL Multi-Species (XSP1) HepG2 Assay for human Peroxisome Proliferator-activated Receptor gamma (PPARg) (AID 2283800). The method in brief:
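Reporter mRNA induction, measured by RT-PCR with capillary electrophoresis 24 h after dosing, scored as gain over DMSO. Transfected HepG2 cells express exogenous NR-Gal4 chimeras driving GAL4-UAS reporters; medium includes 3 nM 6-alpha-fluorotestosterone.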

Assay [2] has as its system zebrafish Peroxisome Proliferator-activated Receptor gamma (PPARg), gene 557037. The experiment in a line: ATG_zfPPARg_XSP1: Attagene TRANS-FACTORIAL Multi-Species (XSP1) HepG2 Assay for zebrafish Peroxisome Proliferator-activated Receptor gamma (PPARg) (AID 2283801). The method in brief: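 Trans-activation readout of chimeric zebrafish PPARg–GAL4 in transiently transfected human HepG2 cells, 24 h chemical exposure (medium includes 3 nM 6-alpha-fluorotestosterone). Reporter transcripts measured by RT-PCR and capillary electrophoresis, fitted as gain over DMSO.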

Assay [3] concerns the target mouse Peroxisome Proliferator-activated Receptor gamma (PPARg), Pparg (gene 19016) (UniProt P37238). The experiment in a line: ATG_mPPARg_XSP1: Attagene TRANS-FACTORIAL Multi-Species (XSP1) HepG2 Assay for mouse Peroxisome Proliferator-activated Receptor gamma (PPARg) (AID 2283802). The method in brief: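 Readout is reporter mRNA induction, measured by RT-PCR with 6-FAM labelling, HpaI digestion and capillary electrophoresis, 24 h post-dose relative to DMSO. Transient multi-reporter transfection of human HepG2 with mouse PPARg–GAL4 fusion; 3 nM 6-alpha-fluorotestosterone included.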

Assay [4] deals with Nuclear receptor subfamily 1 group I member 2 (Mus musculus) (UniProt O54915). The experiment in a line: ATG_mPXR_XSP1: Attagene TRANS-FACTORIAL Multi-Species (XSP1) HepG2 Assay for mouse Pregnane X Receptor (PXR) (AID 2283803). The method in brief:
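Transiently transfected HepG2 cells expressing a receptor-Gal4 chimera drive a GAL4-UAS reporter; 3 nM 6-alpha-fluorotestosterone included. Reporter mRNA read 24 h post-dose by RT-PCR and capillary electrophoresis; gain of signal relative to DMSO.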

For assay [5], the target named is zebrafish Thyroid Hormone Receptor alpha (TRa), thraa (gene 30670) (UniProt Q98867). The experiment in a line: ATG_zfTRa_XSP1: Attagene TRANS-FACTORIAL Multi-Species (XSP1) HepG2 Assay for zebrafish Thyroid Hormone Receptor alpha (TRa) (AID 2283807). The method in brief:
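Reporter transcripts driven by a chimeric zebrafish TRa–Gal4 protein were measured by RT-PCR with fluorescent labelling and capillary electrophoresis. These came from transiently transfected HepG2 cells after 24 h chemical exposure, with 3 nM 6-alpha-fluorotestosterone added; baseline was DMSO.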

Assay [6] addresses zebrafish Thyroid Hormone Receptor beta (TRb), thrb (gene 30607) (UniProt Q9PVE4). The experiment in a line: ATG_zfTRb_XSP1: Attagene TRANS-FACTORIAL Multi-Species (XSP1) HepG2 Assay for zebrafish Thyroid Hormone Receptor beta (TRb) (AID 2283809). The method in brief:
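HepG2 cells transiently transfected with multiplexed GAL4-UAS reporter units expressing chimeric zebrafish TRb–Gal4. Dosed 24 h with 3 nM 6-alpha-fluorotestosterone present; reporter mRNA measured by RT-PCR, HpaI digestion and capillary electrophoresis; gain of signal versus DMSO.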

The nature of assay [7]: ATG_M_06_XSP2: Attagene TRANS-FACTORIAL Multi-Species (XSP2) HepG2 Assay for M06 Transcription Factor (Internal Marker) (AID 2283811).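 Note: hits are increases in signal above the DMSO baseline.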 In short, it runs like this:
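Internal-marker reporter transcript, quantified by RT-PCR, 6-FAM labelling, HpaI digestion and capillary electrophoresis, 24 hours after dosing transfected HepG2 cells with 3 nM 6-alpha-fluorotestosterone and 1.5 nM norgestrel present; DMSO baseline.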

Assay [8] deals with GAL4 Transcription Factor (Internal Marker), GAL4 (gene 855828) (UniProt P04386). The experiment in a line: ATG_GAL4_XSP2: Attagene TRANS-FACTORIAL Multi-Species (XSP2) HepG2 Assay for GAL4 Transcription Factor (Internal Marker) (AID 2283814).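 Note: GAL4 reporter mRNA background control in MRTU transfected cells not a receptor target.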 In short, it runs like this: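 Background-control readout: gain-of-signal fitted against DMSO. After 24 h exposure of transfected HepG2 (MRTU, GAL4-UAS reporters; 3 nM 6-alpha-fluorotestosterone, 1.5 nM norgestrel present), transcripts quantified by RT-PCR and capillary electrophoresis fluorescence.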
GAL4 Transcription Factor (Internal Marker), GAL4 (gene 855828), sequence (P04386 whole entry, looked up, the tested form may be a part): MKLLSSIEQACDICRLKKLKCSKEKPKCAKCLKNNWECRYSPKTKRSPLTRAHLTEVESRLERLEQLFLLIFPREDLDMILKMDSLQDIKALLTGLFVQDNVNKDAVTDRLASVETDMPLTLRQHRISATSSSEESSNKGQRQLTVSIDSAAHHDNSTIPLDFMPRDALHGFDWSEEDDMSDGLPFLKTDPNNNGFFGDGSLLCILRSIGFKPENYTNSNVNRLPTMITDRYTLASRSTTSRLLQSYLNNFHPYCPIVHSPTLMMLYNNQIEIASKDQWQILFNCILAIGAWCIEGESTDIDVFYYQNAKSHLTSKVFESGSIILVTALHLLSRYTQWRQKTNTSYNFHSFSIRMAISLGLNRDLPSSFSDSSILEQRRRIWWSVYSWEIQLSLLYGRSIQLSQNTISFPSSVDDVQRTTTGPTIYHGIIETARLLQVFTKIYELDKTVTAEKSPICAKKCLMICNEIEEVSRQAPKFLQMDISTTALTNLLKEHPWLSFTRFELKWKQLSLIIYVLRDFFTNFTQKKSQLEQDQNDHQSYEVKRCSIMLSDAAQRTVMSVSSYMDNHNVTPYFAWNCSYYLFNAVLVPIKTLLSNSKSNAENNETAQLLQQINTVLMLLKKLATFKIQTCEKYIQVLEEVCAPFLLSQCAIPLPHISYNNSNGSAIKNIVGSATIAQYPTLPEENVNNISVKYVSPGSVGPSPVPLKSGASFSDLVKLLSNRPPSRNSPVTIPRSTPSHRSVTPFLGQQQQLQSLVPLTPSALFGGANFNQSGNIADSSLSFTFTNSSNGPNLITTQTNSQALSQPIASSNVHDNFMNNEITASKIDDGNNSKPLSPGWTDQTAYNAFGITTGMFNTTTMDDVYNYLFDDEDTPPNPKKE

In assay [9] the target is chicken Estrogen Receptor (ERa), ESR1 (gene 396099) (UniProt P06212). As to the kind of experiment: ATG_chERa_XSP2: Attagene TRANS-FACTORIAL Multi-Species (XSP2) HepG2 Assay for chicken Estrogen Receptor (ERa) (AID 2283817).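 Note: actives raise reporter signal above DMSO so AC50 reflects ER activation.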 The method in brief:
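Reporter mRNA induction read by RT-PCR, fluorescent labelling and capillary electrophoresis after 24 h exposure; positive-direction fit against DMSO baseline. HepG2 cells transfected with multiplexed GAL4-UAS units including chicken ERa chimera; medium contained 3 nM 6-alpha-fluorotestosterone plus 1.5 nM norgestrel.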

The test system of assay [10] is zebrafish Estrogen Receptor (ER2a), gene 317734. The experiment in a line: ATG_zfER2a_XSP2: Attagene TRANS-FACTORIAL Multi-Species (XSP2) HepG2 Assay for zebrafish Estrogen Receptor (ER2a) (AID 2283818).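 Note: hits raise reporter mRNA so AC50 reflects activation of zebrafish ER2a.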 In short, it runs like this: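 Multiplexed trans-reporter readout: RT-PCR then capillary electrophoresis of reporter transcripts after 24 h compound treatment. Human HepG2 carries transfected zebrafish ER2a-Gal4 chimera; 3 nM 6-alpha-fluorotestosterone plus 1.5 nM norgestrel present. Induction scored against DMSO.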

The target of assay [11] is frog Thyroid hormone Receptor alpha (TRa), thra-a (gene 397942) (UniProt P15204). The experiment in a line: ATG_frTRa_XSP1: Attagene TRANS-FACTORIAL Multi-Species (XSP1) HepG2 Assay for frog Thyroid hormone Receptor alpha (TRa) (AID 2283804). In short, it runs like this: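 Reporter transcript induction, measured by RT-PCR with 6-FAM labelling and capillary electrophoresis, 24 hr after dosing transiently transfected HepG2 cells expressing a frog TRa-GAL4 fusion; medium contained 3 nM 6-alpha-fluorotestosterone; increase over DMSO scored.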

The target in assay [12] is human Thyroid hormone Receptor alpha (TRa), THRA (gene 7067) (UniProt P10827). The experiment in a line: ATG_hTRa_XSP1: Attagene TRANS-FACTORIAL Multi-Species (XSP1) HepG2 Assay for human Thyroid hormone Receptor alpha (TRa) (AID 2283805). In short, it runs like this:
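Reporter transcripts from the human TRa-Gal4 TRANS unit quantified by RT-PCR, fluorescent labeling and capillary electrophoresis after 24 hours of chemical exposure in transfected HepG2 cells; medium contains 3 nM 6-alpha-fluorotestosterone. Positive direction fit against DMSO.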

Assay [13] concerns turtle Thyroid Hormone Receptor, alpha (TRa), gene 101949057. As to the kind of experiment: ATG_trTRa_XSP1: Attagene TRANS-FACTORIAL Multi-Species (XSP1) HepG2 Assay for turtle Thyroid Hormone Receptor, alpha (TRa) (AID 2283806). In short, it runs like this: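 After 24 h chemical exposure, reporter transcripts were measured by RT-PCR with fluorescent primer extension, HpaI digestion and capillary electrophoresis. Cells were transiently transfected HepG2 expressing exogenous NR-Gal4 chimeras; medium contained 3 nM 6-alpha-fluorotestosterone; fitted upward relative to DMSO.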

Assay [14] has as its target human Thyroid hormone Receptor beta (TRb), THRB (gene 7068) (UniProt P10828). As to the kind of experiment: ATG_hTRb_XSP1: Attagene TRANS-FACTORIAL Multi-Species (XSP1) HepG2 Assay for human Thyroid hormone Receptor beta (TRb) (AID 2283808). In short, it runs like this: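 Readout is reporter mRNA induction measured by RT-PCR, fluorescent labelling and capillary electrophoresis, fitted upward relative to DMSO. Transiently transfected human HepG2 cells expressing NR-Gal4 chimeras were dosed for 24 h, medium containing 3 nM 6-alpha-fluorotestosterone.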

Assay [15] deals with zebrafish Estrogen Receptor (ER1), esr1 (gene 259252) (UniProt P57717). As to the kind of experiment: ATG_zfER1_XSP2: Attagene TRANS-FACTORIAL Multi-Species (XSP2) HepG2 Assay for zebrafish Estrogen Receptor (ER1) (AID 2283816). In short, it runs like this:
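After 24 h compound exposure, RNA from transfected HepG2 cells was reverse-transcribed and reporter transcripts resolved by capillary electrophoresis. The TRANS format reads exogenous zebrafish ER1-Gal4 chimera activity on GAL4-UAS elements; gain of signal against DMSO.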

The test system of assay [16] is chicken Androgen Receptor (AR), gene 422165. As to the kind of experiment: ATG_chAR_XSP2: Attagene TRANS-FACTORIAL Multi-Species (XSP2) HepG2 Assay for chicken Androgen Receptor (AR) (AID 2283819).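 Note: hits raise reporter mRNA above DMSO so potency is for activation.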 In short, it runs like this:
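Readout is reporter mRNA induction via RT-PCR/capillary electrophoresis after 24 h chemical exposure, positive direction relative to DMSO. Transiently transfected HepG2 express chimeric chicken AR–GAL4; AR stimulated by 3 nM 6-alpha-fluorotestosterone and 1.5 nM norgestrel.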

Assay [17] has as its system turtle Androgen Receptor (AR), gene 101947425. As to the kind of experiment: ATG_trAR_XSP2: Attagene TRANS-FACTORIAL Multi-Species (XSP2) HepG2 Assay for turtle Androgen Receptor (AR) (AID 2283815). In short, it runs like this: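 Reporter transcripts were quantified via RT-PCR and capillary electrophoresis and fitted upward against DMSO. Transiently transfected human HepG2 cells carrying NR-Gal4 chimeras were exposed 24 h, with 3 nM 6-alpha-fluorotestosterone plus 1.5 nM norgestrel added.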

Assay [18] deals with Estrogen receptor beta (Homo sapiens) (UniProt Q92731). The experiment in a line: ATG_hERb_XSP2: Attagene TRANS-FACTORIAL Multi-Species (XSP2) HepG2 Assay for human Estrogen Receptor (ERb) (AID 2283813).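 Note: actives raise reporter mRNA above DMSO so AC50 reflects agonist induction.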 The method in brief: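 Transient TRANS reporter system in HepG2: after 24 h of chemical, RNA is reverse-transcribed, reporter cDNA amplified, FAM-labelled and sized by capillary electrophoresis. Induction of the human ERb-Gal4 reporter is measured relative to DMSO.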
Estrogen receptor beta (Homo sapiens), sequence (Q92731 whole entry, looked up, the tested form may be a part): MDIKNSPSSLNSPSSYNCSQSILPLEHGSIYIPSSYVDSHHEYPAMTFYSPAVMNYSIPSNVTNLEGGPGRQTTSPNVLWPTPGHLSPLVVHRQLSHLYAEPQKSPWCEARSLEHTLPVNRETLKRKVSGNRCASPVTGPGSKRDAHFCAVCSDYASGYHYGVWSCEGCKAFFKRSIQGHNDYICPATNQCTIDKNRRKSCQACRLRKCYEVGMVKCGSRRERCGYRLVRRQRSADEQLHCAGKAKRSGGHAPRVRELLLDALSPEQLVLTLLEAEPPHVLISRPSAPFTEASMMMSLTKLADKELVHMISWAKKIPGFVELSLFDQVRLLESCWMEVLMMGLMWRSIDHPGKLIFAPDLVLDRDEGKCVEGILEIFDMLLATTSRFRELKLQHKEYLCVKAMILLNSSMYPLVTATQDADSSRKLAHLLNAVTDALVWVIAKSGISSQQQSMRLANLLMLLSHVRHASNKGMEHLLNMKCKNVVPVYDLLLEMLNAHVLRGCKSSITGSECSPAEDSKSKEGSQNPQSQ

The nature of assay [19]: ATG_M_32_XSP1: Attagene TRANS-FACTORIAL Multi-Species (XSP1) HepG2 Assay for M32 Transcription Factor (Internal Marker) (AID 2283799). In short, it runs like this: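 Reporter transcripts from the M32 internal-control unit measured by RT-PCR, FAM labelling, HpaI digestion and capillary electrophoresis after 24 h compound exposure of transfected HepG2, 3 nM 6-alpha-fluorotestosterone included; DMSO baseline, positive-direction fit.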

Assay [20] is described as follows: ATG_XTT_Cytotoxicity_XSP1: Cytotoxicity Assessment in the Attagene TRANS-FACTORIAL Multi-Species (XSP1) HepG2 Assay (AID 2283810). In short, it runs like this:
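XTT viability readout taken at 24 hours post-dosing in HepG2 liver cells co-treated with 3 nM 6-alpha-fluorotestosterone. Signal loss relative to DMSO controls reflects cytotoxicity.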

Several values for one entry are separate records, joined by “and”; a condition that tells them apart may be missing. Equal entries are not always repeated. Inconclusive results are not listed. Where a structure was tested more than once in an assay, its records may differ in their call. Activity calls are given as the source filed them. Rule for the calls: active = hit-call score of the fitted dose curve at least 0.9, where 1 is the maximum; inconclusive = response in the unintended direction; inactive = score below 0.9.

zebrafish Thyroid Hormone Receptor beta (TRb), thrb (gene 30607), sequence (Q9PVE4 whole entry, looked up, the tested form may be a part): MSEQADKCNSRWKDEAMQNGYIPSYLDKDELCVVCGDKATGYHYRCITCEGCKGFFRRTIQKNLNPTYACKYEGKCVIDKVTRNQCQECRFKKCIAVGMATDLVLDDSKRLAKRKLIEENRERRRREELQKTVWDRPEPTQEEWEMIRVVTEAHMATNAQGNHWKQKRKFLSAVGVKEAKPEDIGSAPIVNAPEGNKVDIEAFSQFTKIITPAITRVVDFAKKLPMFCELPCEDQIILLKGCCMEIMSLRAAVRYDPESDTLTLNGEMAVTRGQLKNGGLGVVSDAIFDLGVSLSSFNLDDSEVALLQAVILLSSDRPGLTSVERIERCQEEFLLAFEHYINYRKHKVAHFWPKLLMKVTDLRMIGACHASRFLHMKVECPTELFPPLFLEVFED
zebrafish Thyroid Hormone Receptor alpha (TRa), thraa (gene 30670), sequence (Q98867 whole entry, looked up, the tested form may be a part): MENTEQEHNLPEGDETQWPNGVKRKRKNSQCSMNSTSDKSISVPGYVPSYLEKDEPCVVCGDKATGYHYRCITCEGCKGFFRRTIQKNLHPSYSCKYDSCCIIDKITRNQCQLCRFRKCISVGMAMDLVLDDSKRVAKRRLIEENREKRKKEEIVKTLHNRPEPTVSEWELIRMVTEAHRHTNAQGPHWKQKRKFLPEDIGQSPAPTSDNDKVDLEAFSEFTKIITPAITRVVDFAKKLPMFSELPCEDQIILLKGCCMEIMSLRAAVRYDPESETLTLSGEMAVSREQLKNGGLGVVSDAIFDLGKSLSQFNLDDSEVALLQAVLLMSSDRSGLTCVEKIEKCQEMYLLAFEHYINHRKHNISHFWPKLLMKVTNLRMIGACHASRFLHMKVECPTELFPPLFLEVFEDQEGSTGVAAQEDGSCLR
zebrafish Estrogen Receptor (ER1), esr1 (gene 259252), sequence (P57717 whole entry, looked up, the tested form may be a part): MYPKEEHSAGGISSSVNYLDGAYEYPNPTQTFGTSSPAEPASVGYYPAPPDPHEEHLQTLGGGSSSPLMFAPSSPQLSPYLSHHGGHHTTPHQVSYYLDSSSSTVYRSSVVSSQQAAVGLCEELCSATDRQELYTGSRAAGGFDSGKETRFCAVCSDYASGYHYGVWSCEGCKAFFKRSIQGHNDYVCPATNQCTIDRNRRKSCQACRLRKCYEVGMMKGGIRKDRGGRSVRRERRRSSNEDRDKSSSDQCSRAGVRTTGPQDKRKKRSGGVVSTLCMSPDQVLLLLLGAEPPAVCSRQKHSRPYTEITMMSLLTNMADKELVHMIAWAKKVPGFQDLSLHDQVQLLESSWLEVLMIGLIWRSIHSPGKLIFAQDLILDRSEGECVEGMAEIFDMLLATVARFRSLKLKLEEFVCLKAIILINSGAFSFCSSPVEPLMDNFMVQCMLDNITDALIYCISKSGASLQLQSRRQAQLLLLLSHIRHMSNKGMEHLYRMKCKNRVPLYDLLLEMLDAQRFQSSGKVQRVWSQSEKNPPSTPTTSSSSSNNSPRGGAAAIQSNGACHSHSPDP
chicken Estrogen Receptor (ERa), ESR1 (gene 396099), sequence (P06212 whole entry, looked up, the tested form may be a part): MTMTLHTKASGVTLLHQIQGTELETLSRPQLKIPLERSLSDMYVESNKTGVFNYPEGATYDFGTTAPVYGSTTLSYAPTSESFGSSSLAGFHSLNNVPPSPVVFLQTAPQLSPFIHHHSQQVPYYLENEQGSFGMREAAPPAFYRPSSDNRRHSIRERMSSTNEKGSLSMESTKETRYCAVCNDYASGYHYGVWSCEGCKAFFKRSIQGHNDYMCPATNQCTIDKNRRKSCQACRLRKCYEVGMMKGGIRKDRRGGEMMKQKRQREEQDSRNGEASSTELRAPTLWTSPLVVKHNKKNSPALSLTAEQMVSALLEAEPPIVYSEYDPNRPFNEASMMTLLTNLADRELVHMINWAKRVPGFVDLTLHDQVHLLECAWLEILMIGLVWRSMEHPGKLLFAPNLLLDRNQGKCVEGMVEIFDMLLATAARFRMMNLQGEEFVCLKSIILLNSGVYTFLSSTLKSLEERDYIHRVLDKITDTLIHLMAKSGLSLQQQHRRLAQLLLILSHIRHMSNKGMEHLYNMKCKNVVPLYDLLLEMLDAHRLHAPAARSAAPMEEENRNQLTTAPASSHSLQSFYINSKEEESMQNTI
mouse Peroxisome Proliferator-activated Receptor gamma (PPARg), Pparg (gene 19016), sequence (P37238 whole entry, looked up, the tested form may be a part): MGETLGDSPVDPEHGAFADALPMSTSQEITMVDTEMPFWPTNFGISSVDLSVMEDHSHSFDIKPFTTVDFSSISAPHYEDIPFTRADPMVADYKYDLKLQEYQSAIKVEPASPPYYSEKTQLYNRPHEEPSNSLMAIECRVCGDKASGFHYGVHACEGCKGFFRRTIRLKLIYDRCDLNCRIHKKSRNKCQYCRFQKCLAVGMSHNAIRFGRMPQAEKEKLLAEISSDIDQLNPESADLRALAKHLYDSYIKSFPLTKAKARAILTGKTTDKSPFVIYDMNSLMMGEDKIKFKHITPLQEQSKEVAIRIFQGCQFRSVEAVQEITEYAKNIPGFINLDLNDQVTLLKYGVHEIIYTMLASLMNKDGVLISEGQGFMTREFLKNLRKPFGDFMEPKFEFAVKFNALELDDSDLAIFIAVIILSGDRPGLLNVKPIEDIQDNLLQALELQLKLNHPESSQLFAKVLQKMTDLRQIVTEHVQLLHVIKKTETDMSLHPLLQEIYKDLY
Peroxisome proliferator-activated receptor gamma (Homo sapiens), sequence (P37231 whole entry, looked up, the tested form may be a part): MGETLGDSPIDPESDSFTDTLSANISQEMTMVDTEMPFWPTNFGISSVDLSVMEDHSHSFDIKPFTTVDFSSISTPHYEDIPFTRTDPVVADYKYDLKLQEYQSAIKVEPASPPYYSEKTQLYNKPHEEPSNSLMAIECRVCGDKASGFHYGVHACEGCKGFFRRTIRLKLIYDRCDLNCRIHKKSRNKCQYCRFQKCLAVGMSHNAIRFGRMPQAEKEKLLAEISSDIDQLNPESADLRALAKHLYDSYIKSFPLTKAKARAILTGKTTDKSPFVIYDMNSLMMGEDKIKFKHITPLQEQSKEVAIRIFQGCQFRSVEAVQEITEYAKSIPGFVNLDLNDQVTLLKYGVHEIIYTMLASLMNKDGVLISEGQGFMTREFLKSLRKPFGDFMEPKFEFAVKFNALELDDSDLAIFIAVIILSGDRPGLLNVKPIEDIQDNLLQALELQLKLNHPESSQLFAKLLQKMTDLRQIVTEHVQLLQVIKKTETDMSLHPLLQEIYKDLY
human Thyroid hormone Receptor beta (TRb), THRB (gene 7068), sequence (P10828 whole entry, looked up, the tested form may be a part): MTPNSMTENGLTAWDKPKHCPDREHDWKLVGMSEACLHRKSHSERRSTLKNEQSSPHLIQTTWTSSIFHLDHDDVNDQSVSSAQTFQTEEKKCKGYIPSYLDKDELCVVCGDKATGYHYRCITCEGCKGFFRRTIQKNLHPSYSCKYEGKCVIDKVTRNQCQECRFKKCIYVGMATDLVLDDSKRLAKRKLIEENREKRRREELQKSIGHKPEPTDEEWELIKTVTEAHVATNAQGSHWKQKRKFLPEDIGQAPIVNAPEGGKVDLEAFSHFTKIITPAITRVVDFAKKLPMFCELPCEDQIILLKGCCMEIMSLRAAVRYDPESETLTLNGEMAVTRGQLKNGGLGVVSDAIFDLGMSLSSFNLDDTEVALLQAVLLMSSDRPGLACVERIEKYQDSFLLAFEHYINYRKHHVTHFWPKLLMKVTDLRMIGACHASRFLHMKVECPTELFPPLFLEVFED

`COP(=O)(OC)O/C(=C\Cl)c1cc(Cl)c(Cl)cc1Cl`: the half-maximal activity concentration (AC50) (usually the midpoint of the concentration-response curve, whichever way the signal moves) in assay [1] was 14 µM (active); in assay [3], 32.3 µM (active); in [4], 30.3 µM (active); in assay [9], 4.9 µM (active). Moreover, the molecule was called inactive in assay [2], in [5], in assay [6], in assay [7], in assay [8] and in [10].
`O=C1C2(Cl)C3(Cl)C4(Cl)C(Cl)(Cl)C5(Cl)C3(Cl)C1(Cl)C5(Cl)C24Cl` (configuration not stated): the result in assay [11], in [12], in assay [13], in assay [5], in [14] and in [6] was inactive. The call in assay [7] and in assay [15] was inactive. Further, the AC50 in assay [9] is 1.33 µM (active).
Regarding `CC(=O)C=C(C)C`, the molecule was called inactive in assay [7], in assay [15], in [9], in assay [10] and in [16]. In addition, the AC50 in assay [10] was 46.7 µM (active).
For the molecule `CC(C)(C)c1cc(O)ccc1O`, the call in [2], in assay [11], in assay [12], in assay [5], in assay [6] and in [7] was inactive. The result in assay [17], in assay [15] and in assay [16] was inactive. Also, the values for the AC50 in assay [3], in assay [9] and in [10] were 14.9 µM (active), 24.6 µM (active) and 43.8 µM (active), respectively.
Turning to `Clc1ccc(C2(Cn3cncn3)CC(Br)CO2)c(Cl)c1` (configuration not stated), the molecule was called inactive in assay [7], in assay [18], in [8], in assay [15], in assay [9] and in assay [10]. Moreover, the AC50 in [9] is 3.47 µM (active); in [10], 37.4 µM (active).
In the case of `Oc1c(I)cc(I)cc1I`, the result in assay [7], in assay [18] and in assay [15] was inactive. Moreover, the concentration at half-maximal activity (AC50) in assay [9] is 2.58 µM (active).
Consider `C[C@H]1CCCC(=O)CCC/C=C/c2cc(O)cc(O)c2C(=O)O1`, for which the molecule was classed as inactive in assay [7], in assay [18], in [15] and in assay [16]. The concentration at half-maximal activity (AC50) in [18] was 0.00299 µM (active); in assay [15], 0.00996 µM (active); in assay [9], 6.03 nM (active) and 1.45 nM (active); in assay [10] it was 24.6 nM (active) and 6.41 nM (active).
Regarding `CC1(C)CCC(Cc2ccc(Cl)cc2)C1(O)Cn1cncn1` (configuration not stated), the result in assay [19], in assay [1], in assay [2], in assay [13], in [5] and in assay [14] was inactive. Moreover, the outcome in assay [6], in assay [20], in assay [7], in assay [8], in assay [15] and in assay [10] was inactive. The AC50 in assay [3] was 78.6 µM (active); in [4], 2.24 µM (active); in assay [9], 3.58 µM (active).

The values are drawn from PubChem BioAssay (EPA / NIEHS).
